Test results: ChEMBL document CHEMBL3988442, “University of Dundee, Small-Polar-MMV Screening Library” (2021)
In all, about 65,000 compounds went through this assay and about 65 (0.1%) showed an effect of 50% or more. The entries come from a sample that favours strong results as a whole.

These molecules were tested against Tryptophan--tRNA ligase (Mycobacterium tuberculosis (strain ATCC 25618 / H37Rv)) (UniProt P9WFT3) (assay: Biochemical assay for Mt-TrpRS). Conditions: 10 µM.
Assay type: functional
Set-up: scale not given: direction of the effect not stated beside the values

Chain of Tryptophan--tRNA ligase (Mycobacterium tuberculosis (strain ATCC 25618 / H37Rv)) (P9WFT3 whole entry): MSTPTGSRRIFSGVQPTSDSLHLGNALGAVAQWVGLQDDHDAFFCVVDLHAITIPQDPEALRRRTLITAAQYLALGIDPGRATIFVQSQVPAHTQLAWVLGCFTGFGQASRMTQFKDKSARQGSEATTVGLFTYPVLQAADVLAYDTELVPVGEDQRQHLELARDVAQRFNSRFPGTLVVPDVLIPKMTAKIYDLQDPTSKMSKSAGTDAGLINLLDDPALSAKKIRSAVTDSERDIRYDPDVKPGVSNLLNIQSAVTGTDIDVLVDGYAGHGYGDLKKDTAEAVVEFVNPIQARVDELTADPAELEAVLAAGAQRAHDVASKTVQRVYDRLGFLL

Compound | Percent Effect [%]
CC(C)N(C)CC(=O)N(C)C(c1cccc(F)c1)c1ccccn1 (centres undefined) | 94.7
NC(=O)c1nc(CN2CCOC(C(F)(F)F)C2)no1 (centres undefined) | -0.819
Cc1cnn(CC2CCCN2Cc2nnc(C)o2)c1 (centres undefined) | -10.6
COCC(=O)N1C[C@@H](c2cccc(F)c2)[C@H]2[C@H]1CCCCCN2C(C)=O | 9.95
O=C1C[C@H]2[C@@H](CCN2C(=O)c2ccoc2)N1CCN1CCOCC1 | 2.55
Cc1cccc(CN2CC[C@@H]3[C@@H]2CCN3C(=O)c2cc(C)on2)n1 | -0.968
CCS(=O)(=O)N1C[C@@H](OCc2ccccn2)[C@@H]2OCCC[C@@H]21 | 4.01
CC(c1ccncc1)N1Cc2nc(N(C)C)ncc2C1=O (centres undefined) | 0.86
Cc1nn(C)c(C)c1C1COCCN1C(=O)c1ccc(Cl)o1 (centres undefined) | 80.8
CN(C)c1ncccc1CNC(=O)N1CCCC1CN1CCCCC1 (centres undefined) | -0.719
COCCNC(=O)Cn1ccc2sc(C)cc2c1=O | 0.44
CCN(CC1CCOC1)C(=O)c1ccc(N2CCOCC2)c(F)c1 (centres undefined) | 18.7
CSC1=Nc2c(cnn2-c2cccc(Cl)c2)C2=NCCCN12 | 1.3
O=C(NC1CC(F)(F)C1)[C@]12COC[C@H]1CN(Cc1cccnc1)C2 | -2.86
O=C(c1ccc(F)c(F)c1)N1C[C@H]2CNC[C@H]2C1 | -6.39
O=C(NCC1=CCCCC1)C(c1cccnc1)N1CCCC1 (centres undefined) | 51
Cc1ccn(-c2ccc(N3CCCN(Cc4ccccc4)CC3)nn2)n1 | 119
Cn1nc(C#N)c2c1CN(C(=O)c1cccnc1)CCC2 | 11.1
O=C(NCC1CC1)[C@@H]1CCO[C@@H]2CCN(Cc3ccco3)C[C@H]21 | 9.55
CC(C)c1nc(CN2CCCC(Cn3cncn3)C2)cs1 (centres undefined) | 61.3
Fc1ccc(-c2nc(CN3CCCCC3Cn3cncn3)co2)cc1 (centres undefined) | -4.8
CC[S+](CC)[c-]1c(=O)[nH]c(=O)n(Cc2ccc(F)cc2)c1=O | -5.58
CCCS(=O)(=O)N1CC[C@H]2O[C@H](c3nnc(C)o3)CC[C@H]21 | -5.84

Compound | Percent Effect [%]
N#Cc1cn[nH]c1NCc1cc(Cl)cc(Cl)c1O | 8.64
O=S(=O)(c1ccccc1)N1C[C@@H]2COC[C@]2(COCC2CC2)C1 | 9.94
CCC(CC)c1nnc(NC(=O)NC(C)Cn2cccn2)s1 (centres undefined) | 69.6
CC(=O)N1[C@H](CN(C)C)C[C@@H]2CN(C(=O)c3cccn3C)CC[C@@H]21 | -8.29
CC(C)c1nc(C2CCCN2C(=O)c2cnns2)no1 (centres undefined) | -5.71
c1cnc(N2CC[C@@H]3[C@@H]2CCN3Cc2cccs2)nc1 | -3.73
Cc1cnn(CC2CCCCN2Cc2nc(N)c3ccccc3n2)c1 (centres undefined) | 1.18
CN1CCc2nc(C3CCCN(S(=O)(=O)c4ccccc4)C3)ncc2C1 (centres undefined) | -1.11
CC(c1nc(C2CC2)no1)N1CCN(c2ccc(C#N)cn2)CC1 (centres undefined) | 0.106
Cc1ncsc1C(=O)N(Cc1ccccc1)C1CC1 | -6.55
CCCN1CCCN(c2ccc(-n3ccc(C)n3)nn2)CC1 | -6
CC[C@H]1CN2CC[C@H]1C[C@@H]2CNCc1ccc(OC(F)(F)F)cc1 | -0.828
COc1cccc(F)c1CN1CCC(c2nccc(C)n2)C1 (centres undefined) | -3.03
Cn1cnnc1C1CCN(C(=O)CCOc2ccc(Cl)cc2)CC1 | 64.2
Fc1cccc(-c2nc(CN3CCCC3Cn3cccn3)co2)c1 (centres undefined) | 74.9
c1ccc(Cc2nnc(CN3CCCCC3Cn3cncn3)o2)cc1 (centres undefined) | -0.0684
COc1cccc(OC)c1CNC(Cc1ccsc1)c1ccc(C)cn1 (centres undefined) | -1.02
Cc1nn(C)c(N2CCOCC2)c1CN[C@@H]1c2ccccc2C[C@@H]1O | -6.65
Cc1cc(CN2CCN(C(=O)NCc3ccoc3)CC2)no1 | -3.89
O=C1CO[C@H]2CN(Cc3ccc4c(c3)OCO4)C[C@H]2N1 | -0.835
O=C1CO[C@@H]2CN(S(=O)(=O)c3ccccc3)C[C@H]2N1CC1CC1 | 4.3
CCn1cnnc1CNC(=O)NC(C)c1cccs1 (centres undefined) | -0.56
O=C1CC[C@H]2CN(Cc3ccc(Cl)s3)CC[C@H]2N1CCc1c[nH]cn1 | 0.411

Compound | Percent Effect [%]
O=C(CC1CC1)N1CCC2(CC1)CN(Cc1cccnc1)C(=O)CO2 | -3.48
CCc1nnc2n1CCN(Cc1csc(-c3ncccn3)n1)C2 | 1.94
Cn1cnnc1C1CCN(C(=O)c2cc3c(s2)CCC3)CC1 | -1.59
N#Cc1ccc(S(=O)(=O)NC(=O)C2CC(c3ccccc3)=NO2)cc1 (centres undefined) | 0.0809
CC(c1ccc2c(c1)OCO2)N1Cc2nc(N(C)C)ncc2C1=O (centres undefined) | 4.59
c1cnnc(N2CCCC(NCc3nc(-c4ccco4)no3)C2)c1 (centres undefined) | 90.8
Cc1ccc(-c2noc(C3CCN3C(=O)c3ccn(C)n3)n2)s1 (centres undefined) | -4.63
CN(C)c1ncccc1CNC(=O)N1CCCC1c1ccsc1 (centres undefined) | -2.64
c1ccc(Cn2cc(CNCC3CNc4ccnn4C3)cn2)cc1 (centres undefined) | 62.4
COCC1CC2(CCN(C(=O)c3cccc(C)c3)CC2)CO1 (centres undefined) | -6.95
CSc1ccc(C(=O)N2CCOCC2c2c(C)nn(C)c2C)o1 (centres undefined) | -3.05
c1ccc(-c2noc(CNC3CCCN(c4cccnn4)C3)n2)nc1 (centres undefined) | 1.43
Cc1ccc(-c2nnc(CN3CCCCC3Cn3cncn3)o2)cc1 (centres undefined) | 3.48
Cc1ccccc1C1(C(=O)NCCN2CCCC2)CCOCC1 | 1.49
CC(NC(=O)C1CCCCC1)c1cc(O)nc(-c2cccnc2)n1 (centres undefined) | 0.0653
Cc1cc(CN2CCN(C(=O)NCc3ccco3)CC2)no1 | 70.1
O=C(COc1cccc(Cl)c1)N1CCOCC1c1ncon1 (centres undefined) | 60.2
C=C(C)CN(CC)C(=O)c1cc(F)ccc1N1CCN(C)CC1 | 1.96
c1coc(CN2CC[C@H]3O[C@@H](COCC4CC4)CC[C@H]32)c1 | -3.59
CCS(=O)(=O)NCCCNCc1c(C)nn(C)c1N(C)C | 51.9
CNC(=O)[C@@H]1COC[C@H]2CN(C(=O)c3cccc(OC)c3)C[C@H]21 | 1.06
c1cncc(CN2CC[C@H]3O[C@@H](COCC4CCOCC4)CC[C@H]32)c1 | -0.469
COc1ccccc1C1(C(=O)NCCN2CCOCC2)CCOCC1 | -0.235

Compound | Percent Effect [%]
COCCc1noc(CN(C)C2CCCN(c3cccnn3)C2)n1 (centres undefined) | 67.5
CN(C)c1ncccc1CNC(=O)N1CCCC1CN1CCCC1 (centres undefined) | 67.8
Cc1cnn(CC2CCCN2Cc2coc(-c3cccc(F)c3)n2)c1 (centres undefined) | 4.37
CC(=O)N(C)C(c1cccc(F)c1)c1ccccn1 (centres undefined) | 70.3
CC(C)OCCCNC(=O)CS(=O)(=O)Cc1ccc(C(C)C)cc1 | 2.32
CCCN1CCCC2(CCN(Cc3noc(C4CCCC4)n3)C2)C1=O (centres undefined) | 7.84
Cc1ncoc1C(=O)N1C[C@H]2CCC[C@@]2(COCc2cccnc2)C1 | 1.59
N#Cc1ccsc1N1CCC(Sc2ccncc2)C1=O (centres undefined) | 4.7
Cc1cc(C)n(CC2CCCN2C(=O)Cc2c(C)noc2C)n1 (centres undefined) | -1.17
COc1ccc(CCc2nnc(NC(=O)C3CC34CCC4)s2)cc1OC (centres undefined) | -2.9
CC(C)(C)c1nc(CN2CCCC(Cn3cncn3)C2)cs1 (centres undefined) | 3.52
Cc1nnc([C@@]23CCO[C@@H]2CCN(S(C)(=O)=O)C3)o1 | 14.4
CCNC(=O)N1C[C@@H]2OCC(=O)N(CC3CC3)[C@@H]2C1 | -1.91
CC(C)N1[C@@H](C(=O)NCCN(C)C)C[C@H]2CN(c3ncccn3)C[C@H]21 | 5.77
CC(C)c1nn(C)c(N2CCOCC2)c1CNCC(=O)N(C)C | 4.97
CCc1nnc(CN2CCCCC2Cn2cncn2)o1 (centres undefined) | 75.1
Cn1ccnc1CN1CCN2C[C@H](Oc3ccccc3)C[C@H]2C1 | 2.44
CNC(=O)c1nc(CN2CCOC(C(F)(F)F)C2)no1 (centres undefined) | 69.6
CN(Cc1nnc2n1CCC2)C(=O)c1ccc2c(c1)OCO2 | -1.84
CN(CC(=O)Nc1ccncc1)C1CCCN(c2cccnn2)C1 (centres undefined) | -2.13
CN(C)C(=O)c1cncnc1-c1ccc(CNC(=O)C2CC2)cc1 | 1.32
Cc1cc(CN2CCN(C(=O)NCc3cccs3)CC2)no1 | -4.93
COCC1CC2(CCN(C(=O)c3ccc(F)c(Cl)c3)CC2)CO1 (centres undefined) | 54.8

Compound | Percent Effect [%]
CC(C)OCCCNC(=O)CS(=O)(=O)Cc1ccc(Cl)cc1 | 75.4
Cn1cc(CN2CCO[C@H]3CN(Cc4ccco4)C[C@H]32)cn1 | -5.69
Cn1cnnc1C1CCN(C(=O)CCCOc2ccccc2)CC1 | -0.13
O=C(N[C@@H]1CN(C2CCCC2)C[C@@H]2CCCO[C@@H]21)c1cnccn1 | -1.79
Cn1ncc2c(N3CCCN4CCC[C@H]4C3)nc(C(C)(C)C)nc21 | 2.18
Cc1occc1C(=O)N1C[C@@H]2CCCO[C@@H]2[C@H](N(C)Cc2ccco2)C1 | 1.95
Cc1cccc(C)c1OCCC(=O)N1CCC(c2nncn2C)CC1 | 3.92
CC(NCc1c(C(C)C)nn(C)c1N1CCOCC1)C(=O)N(C)C (centres undefined) | 71.4
COc1ccccc1C1(C(=O)NCCN2CCCCC2)CCOCC1 | 73.8
O=C(c1ccccn1)N1C[C@@H]2CC[C@H](C1)N(C(=O)CCN1CCCC1)C2 | 4.71
C[C@H]1C[C@H]2CN(C(=O)CC3CC3)CC[C@H]2O1 | 2.03
Fc1ccccc1CO[C@@H]1C[C@H]2CN(c3ncccn3)CCN2C1 | -4.64
CS(=O)(=O)N1C[C@@H]2OCC(=O)N(CC3CCC3)[C@@H]2C1 | -0.527
c1ccc(NC[C@@H]2CCC[C@@H]3CN(Cc4cc[nH]n4)C[C@@H]32)nc1 | -8.1
O=S1(=O)CCC(N(Cc2nc3ccccc3o2)Cc2cccs2)C1 (centres undefined) | 57
O=C(c1ccno1)N1CCN2C(=O)N(Cc3ccc(F)cc3)C[C@H]2C1 | 0.0753
CCN(CC)S(=O)(=O)N1CCCC(c2ncc3c(n2)CCN(C)C3)C1 (centres undefined) | 50.2
COCCN1CCC(NCc2cccc(F)c2)C1 (centres undefined) | -5.04
CNC(=O)N1CC[C@@H]2CN(CCc3cccc(OC)c3)S(=O)(=O)[C@@H]2CC1 | -3.31
c1cnc(-c2nc(CN3CCCC(Cn4cncn4)C3)cs2)nc1 (centres undefined) | -1.17
O=C(O)CCC(=O)N1CCC(c2noc3cc(F)ccc23)CC1 | 1.33
NC(=O)N1CCc2cc(C(=O)O)c(-c3ccsc3)nc2CC1 | -4.21
